The values below come from PubChem BioAssay.

The structures appear in SMILES notation. Activity calls are given as the source filed them.

The subject of experiment [1] is Plasmodium falciparum Sir2 (PF13_0152, Sir2A). The experiment can be described thus: Plasmodium falciparum Sir2A binding compounds – biochemical, small-molecule microarray, 635 nm fluorescence, primary screen (AID 1098).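 Further: score merges spot fluorescence intensity with its signal-to-noise ratio.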 Conditions: fluorescence 635 nm, higher = more signal.
Experiment [2] is described as follows: probe aDKK1 binding to arrayed compounds – biochemical, biotinylated probe, 635/667 nm fluorescence, primary screen (AID 1099).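 Further: score merges 667nm spot fluorescence with signal to noise across triplicate slides; reference of the scale not given here.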 Conditions: small-molecule microarray, higher = more signal.
Experiment [3] is described as follows: probe aCHRDL2 binding to arrayed compounds – biochemical, biotinylated probe, 635/667 nm fluorescence, primary screen (AID 1100). Conditions: small-molecule microarray, higher = more signal.
Experiment [4] is described as follows: change in splice reporter luminescence, either direction, cell-based, HEK293, spliceosome inhibition project, primary screen (AID 1101).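 Further: HEK293 cells carrying a splicing-competent luciferase reporter gene; test concentration not given here.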 Conditions: HEK293 splicing luciferase reporter, 24 h, higher = more signal, called active from +8 up or from −8 down. In general terms: Reporter assays use an easily measured gene product as a stand-in for the process of interest.

The target in experiment [5] is Fibroblast growth factor 10 (Homo sapiens) (UniProt O15520). Description: compounds binding fibroblast growth factor 10 – biochemical, small-molecule microarray, 635 nm fluorescence, primary screen (AID 1102). Conditions: FGF10 binding, fluorescence 635 nm, higher = more signal.
Fibroblast growth factor 10 (Homo sapiens), sequence (O15520 whole entry, looked up): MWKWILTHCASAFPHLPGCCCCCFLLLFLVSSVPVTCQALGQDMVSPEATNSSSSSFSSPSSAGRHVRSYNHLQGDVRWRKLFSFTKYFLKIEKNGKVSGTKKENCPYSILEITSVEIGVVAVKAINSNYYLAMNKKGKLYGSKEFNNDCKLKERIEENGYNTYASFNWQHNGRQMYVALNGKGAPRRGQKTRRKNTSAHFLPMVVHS
In experiment [6] the test system is glycogen synthase kinase-3 (GSK3A per assay name; protocol says GSK3B). The experiment can be described thus: compounds binding glycogen synthase kinase-3 – biochemical, small-molecule microarray, 635 nm fluorescence, GSK3A, primary screen (AID 1103). Further: the record names both GSK3A and GSK3B. Conditions: fluorescence 635 nm, higher = more signal.
Experiment [7] has as its target Epidermal growth factor receptor (Homo sapiens) (UniProt P00533). The experiment can be described thus: compounds binding epidermal growth factor receptor – biochemical, small-molecule microarray, 635 nm fluorescence, primary screen (AID 1104).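 Further: score merges 667 nm emission intensity with spot signal to noise over triplicate slides.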 Conditions: EGFR binding, higher = more signal.
Experiment [8] addresses Follistatin-related protein 3 (Homo sapiens) (UniProt O95633). The experiment can be described thus: compounds binding follistatin-related protein 3 – biochemical, small-molecule microarray, 635 nm fluorescence, primary screen (AID 1105).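 Further: score merges emission near 667 nm and signal to noise per printed spot across three slides.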 Conditions: FSTL3 binding, higher = more signal.
For experiment [9], the target named is Dickkopf-related protein 1 (Homo sapiens) (UniProt O94907). The experiment can be described thus: small molecules binding DKK1 protein – biochemical, small-molecule microarray, 635 nm fluorescence scan, primary screen (AID 1106).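 Further: score merges emission near 667 nm with signal to noise over three replicate slides.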 Conditions: higher = more signal.
Dickkopf-related protein 1 (Homo sapiens), sequence (O94907 whole entry, looked up): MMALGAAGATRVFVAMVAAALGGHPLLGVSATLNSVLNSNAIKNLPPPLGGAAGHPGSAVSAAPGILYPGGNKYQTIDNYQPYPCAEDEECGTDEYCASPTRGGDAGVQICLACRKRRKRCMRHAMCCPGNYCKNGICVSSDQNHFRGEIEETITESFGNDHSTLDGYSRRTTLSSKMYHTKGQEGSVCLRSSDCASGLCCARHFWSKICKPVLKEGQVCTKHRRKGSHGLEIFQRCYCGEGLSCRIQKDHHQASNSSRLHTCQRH
Experiment [10] has as its system Inhibin beta A chain (activin A). The experiment can be described thus: small molecules binding activin A – biochemical, small-molecule microarray, 635 nm fluorescence scan, primary screen (AID 1107).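 Further: mouse activin A protein probed at 4.33 µg/mL on printed slides; score merges bound-protein fluorescence near 667 nm with spot signal-to-noise.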 Conditions: INHBA, higher = more signal.

Follistatin-related protein 3 (Homo sapiens), sequence (O95633 whole entry, looked up): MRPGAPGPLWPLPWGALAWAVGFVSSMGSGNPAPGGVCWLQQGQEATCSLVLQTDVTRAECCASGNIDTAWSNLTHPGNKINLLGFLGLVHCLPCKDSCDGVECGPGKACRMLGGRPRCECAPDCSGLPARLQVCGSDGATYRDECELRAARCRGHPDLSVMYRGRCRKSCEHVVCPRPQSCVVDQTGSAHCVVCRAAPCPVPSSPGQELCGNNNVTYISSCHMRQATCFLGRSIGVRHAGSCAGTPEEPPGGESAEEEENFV
Epidermal growth factor receptor (Homo sapiens), sequence (P00533 whole entry, looked up): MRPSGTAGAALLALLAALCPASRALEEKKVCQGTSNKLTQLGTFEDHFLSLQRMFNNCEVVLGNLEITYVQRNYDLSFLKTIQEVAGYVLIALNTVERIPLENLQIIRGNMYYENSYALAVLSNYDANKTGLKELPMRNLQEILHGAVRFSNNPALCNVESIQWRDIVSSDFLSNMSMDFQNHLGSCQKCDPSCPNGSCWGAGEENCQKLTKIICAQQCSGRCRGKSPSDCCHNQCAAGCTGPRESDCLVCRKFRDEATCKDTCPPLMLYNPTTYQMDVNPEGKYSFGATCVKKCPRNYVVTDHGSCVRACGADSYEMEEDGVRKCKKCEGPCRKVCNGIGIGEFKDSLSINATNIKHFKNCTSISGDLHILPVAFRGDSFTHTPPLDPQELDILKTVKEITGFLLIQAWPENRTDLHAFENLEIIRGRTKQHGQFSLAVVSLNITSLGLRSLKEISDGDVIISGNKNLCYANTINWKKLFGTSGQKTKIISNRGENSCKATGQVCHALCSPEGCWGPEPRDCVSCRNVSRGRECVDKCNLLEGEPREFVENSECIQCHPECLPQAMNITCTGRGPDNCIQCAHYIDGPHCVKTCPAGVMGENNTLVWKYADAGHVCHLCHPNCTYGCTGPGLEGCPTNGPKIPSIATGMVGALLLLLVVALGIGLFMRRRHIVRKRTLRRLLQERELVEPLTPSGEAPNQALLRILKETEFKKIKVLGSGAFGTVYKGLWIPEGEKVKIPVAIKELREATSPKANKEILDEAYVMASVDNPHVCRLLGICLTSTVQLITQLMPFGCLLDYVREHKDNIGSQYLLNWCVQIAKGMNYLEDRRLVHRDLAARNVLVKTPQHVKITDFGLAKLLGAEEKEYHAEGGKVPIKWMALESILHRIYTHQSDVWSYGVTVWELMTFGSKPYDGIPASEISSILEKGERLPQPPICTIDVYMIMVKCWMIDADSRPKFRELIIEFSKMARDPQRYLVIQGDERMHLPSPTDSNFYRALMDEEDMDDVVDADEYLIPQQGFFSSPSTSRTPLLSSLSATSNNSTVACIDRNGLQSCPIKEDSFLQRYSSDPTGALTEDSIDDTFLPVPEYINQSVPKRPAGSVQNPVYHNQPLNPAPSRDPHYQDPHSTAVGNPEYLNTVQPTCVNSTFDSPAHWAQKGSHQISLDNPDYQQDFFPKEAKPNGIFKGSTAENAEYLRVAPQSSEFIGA

As to `Cc1ccc(S[C@]2(C(=O)O)CC(=O)N(Cc3ccccc3Cl)[C@@H]2c2ccc(CO)cc2I)cc1`, the composite z-score in [1] was 0.534; in [2], 1.47; in experiment [3] it was -0.217; in [5], -0.054; in [6], 0.202; in [7], 0.0365. Also, the composite z-score in experiment [8] stood at 0.653; in [9], 1.18; in [10] it was 0.164. Besides, the z-score in experiment [4] was -0.565 (inactive).
With `O=C1OCC=C[C@H]2OC34C=CCN(Cn5nnc6ccccc65)C(=O)[C@H]3N(CCCO)C(=O)[C@@H]4[C@@H]12` (stereo not given in full), the composite z-score is -0.0241 in experiment [1]; -0.0481 in [2]; 0.368 in [3]; -0.21 in experiment [5]; -1.08 in experiment [6]; -0.577 in experiment [7]. The composite z-score in experiment [8] was -1.39; in [9], -0.448; in experiment [10], 0.839. Moreover, the z-score in [4] was -1.26 (inactive).
Consider `C=C[C@@H](OC)[C@H](OC(=O)Nc1ccc(SC)cc1)c1ccc(O)c(F)c1`, for which the composite z-score in experiment [1] was 1.2; in experiment [2] it was -0.0849; in experiment [3] it was 0.293; in experiment [5], 0.588; in [6], 0.288; in experiment [7] it was -0.198. For the same molecule, the composite z-score stood at 0.213 in [8], 0.19 in experiment [9] and 0.312 in experiment [10]. Besides, in experiment [4], the z-score is -1.17 (inactive).
As to `C=C(/C(=C/C[C@H](OC(=O)c1ccncc1)c1ccc(CO)o1)c1cc(C(=O)OC)ccc1OC)C(C)C`, the composite z-score is 0.805 in experiment [1]; -0.0125 in experiment [2]; -0.0735 in experiment [3]; 0.909 in [5]; 0.851 in experiment [6]; 0.0286 in experiment [7]. Also, the values for the composite z-score in experiment [8], in experiment [9] and in experiment [10] were 0.752, 0.667 and 1.04, respectively. Besides, the z-score in experiment [4] was 0.174 (inactive).
For the molecule `O=C(NCC(F)(F)F)[C@@H]1c2ccccc2C(=O)N(Cc2ccc(OC(F)(F)F)cc2)[C@H]1c1ccc(CO)cc1`, the composite z-score in [1] is 1.16; in experiment [2] it was -0.113; in experiment [3], 0.433; in [5], 0.347; in experiment [6] it was -0.285; in experiment [7], -0.0633. Moreover, the composite z-score stood at 0.284 in experiment [8], 0.0428 in [9] and 0.551 in experiment [10]. In addition, in experiment [4], the z-score was -0.693 (inactive).
In the case of `CC1CC/C=C\[C@H]2OC34C=CCN(C(C)C)C(=O)[C@H]3N(CCCCCCO)C(=O)[C@@H]4C2C(=O)O1` (stereo not given in full), the composite z-score in [1] is 0.733; in experiment [2], -0.242; in experiment [3], 0.417; in experiment [5] it was -1.16; in [6], -1.22; in [7], -0.755. The composite z-score was -0.931 in [8], -1.24 in [9] and 0.25 in experiment [10]. In [4], the z-score was -0.935 (inactive).
On to `COCCOC(=O)N1C(=O)[C@@]2(c3cc(C#CC4=CCCCC4)ccc31)[C@H](c1ccccc1OCCO)N1[C@H](c3ccccc3)[C@H](c3ccccc3)OC(=O)[C@H]1[C@@H]2C(=O)N1CCCCCCC1`, for which the composite z-score is 1.17 in experiment [1]; 1.18 in experiment [2]; -0.624 in experiment [3]; 1.04 in [5]; 1.26 in [6]; 0.173 in experiment [7]. For the same molecule, the composite z-score in [8] is 0.974; in experiment [9], 0.818; in experiment [10], 0.451. In experiment [4], the z-score is -0.262 (inactive).
Consider `CCOC(=O)C1CCCCN1` (stereo not given), for which the composite z-score was 0.19 in experiment [1]; 1.06 in experiment [2]; -0.193 in experiment [3]; 0.946 in experiment [5]; 0.682 in [6]; 0.403 in experiment [7]. Further, the composite z-score in [8] is 0.653; in [9], 0.516; in [10], -0.104. Also, in experiment [4], the z-score is -0.283 (inactive).
For the molecule `O=C1O[C@H](c2ccccc2)[C@H](c2ccccc2)N2[C@H]1[C@@H](C(=O)Nc1nc3ccccc3s1)[C@]1(C(=O)Nc3ccccc31)[C@H]2c1ccc(OCCO)cc1`, the composite z-score in experiment [1] came to 1.35; in experiment [2], 0.07; in [3], 0.341; in [5] it was 0.841; in [6] it was 1.31; in experiment [7] it was 0.836. The composite z-score in experiment [8] came to 1.36; in [9], 1.31; in [10], 0.715. The z-score in experiment [4] is -0.472 (inactive).
With `CN(C)C(=O)C1N=C(c2ccc(OCCCO)cc2)N(c2ccccc2)O1` (stereo not given), the composite z-score was 1.22 in experiment [1]; 0.0309 in experiment [2]; -0.0552 in [3]; 1.5 in experiment [5]; 1.13 in [6]; 0.662 in experiment [7]. Moreover, the composite z-score was 0.739 in experiment [8], 0.726 in experiment [9] and -0.319 in experiment [10]. The z-score in [4] is -1.06 (inactive).
For `COCCOC(=O)N1C(=O)[C@@]2(c3cc(C#CCNC(N)=O)ccc31)[C@H](C(=O)N1CCc3cc(OC)c(OC)cc3C1)[C@H]1C(=O)O[C@H](c3ccccc3)[C@H](c3ccccc3)N1[C@@H]2c1ccccc1OCCO`, the composite z-score in experiment [1] came to 1.26; in [2] it was 0.073; in [3], 0.315; in [5], 1.41; in [6] it was 1.14; in experiment [7], 0.873. Besides, the composite z-score in experiment [8] turned out to be 1.14; in experiment [9], 0.246; in [10], 0.586. Moreover, in experiment [4], the z-score was 0.0466 (inactive).
On to `CN(C)CCCNC(=O)[C@@]1(c2ccc([N+](=O)[O-])cc2)CC(=O)N(CC23CC4CC(CC(C4)C2)C3)[C@@H]1c1ccc(CO)cc1I`, for which the composite z-score was 1.59 in [1]; -0.0761 in experiment [2]; 0.407 in [3]; 0.879 in [5]; 0.556 in [6]; 0.555 in experiment [7]. The results for the composite z-score in experiment [8], in [9] and in [10] were 1.34, 1.08 and 0.0974, respectively. In addition, the z-score in experiment [4] was -0.854 (inactive).
As to `CC(C)[Si](C#C[Si](C(C)C)(C(C)C)C(C)C)(O[C@H](C)c1cn([C@H](CO)Cc2ccccc2)nn1)C(C)C`, the composite z-score in experiment [1] is 0.107; in [2], -0.229; in experiment [3] it was -0.316; in [5], 0.0848; in experiment [6] it was 0.229; in experiment [7], 0.0255. Further, the composite z-score in [8] was -0.0447; in [9], 0.377; in experiment [10], 0.201. Moreover, in [4], the z-score was -0.0126 (inactive).
Consider `Cc1ccc(S[C@]2(C(=O)NCCCN(C)C)CC(=O)N(C3CCCCC3)[C@@H]2c2ccc(CO)cc2)cc1`, for which the composite z-score in experiment [1] is -0.0346; in experiment [2] it was 0.348; in experiment [3], 0.893; in experiment [5], -0.89; in [6] it was -0.464; in experiment [7], -0.674. The figures for the composite z-score in experiment [8], in experiment [9] and in [10] were -0.811, -0.774 and 0.83, respectively. Further, the z-score in experiment [4] is 0.104 (inactive).
Turning to `COc1ccc([Si](C)(C)[C@H]2[C@H](CCn3cc([C@H](O)c4ccccc4)nn3)O[C@@]3(C(=O)N(Cc4ccc(N5C(=O)c6cccc7cccc5c67)cc4)c4ccccc43)[C@@H]2C)cc1`, the composite z-score in [1] is 0.93; in experiment [2] it was 0.0396; in [3] it was 0.538; in [5], 0.324; in experiment [6] it was -0.509; in experiment [7], -0.775. The composite z-score in experiment [8] is -0.617; in experiment [9], -0.858; in experiment [10], -1.13. For the same molecule, the z-score in experiment [4] was -0.64 (inactive).
